Measurements reported in PubChem BioAssay (EPA / NIEHS).
Records with an inconclusive call do not appear. Active and inactive are the calls of the source. How the source made its calls, unless noted: active means hit-call score of the fitted dose curve at least 0.9, where 1 is the maximum; inconclusive means response in the unintended direction; inactive means score below 0.9.

Target: THRB (gene 7068) (UniProt P10828)
Assay: TOX21_TRB_COA_Agonist_Followup_ratio: Tox21 Thyroid Hormone Receptor beta Agonism through Coactivator Recruitment Follow-Up Assay, Ratio (AID 2283963; active means hit-call score of the fitted dose curve at least 0.9, where 1 is the maximum; inactive means score below 0.9)
Procedure, shortened: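 First, the GST-fused TRβ ligand-binding domain (5.0 nM) was incubated with test compound in 0.10% BSA. Next, fluorescein-tagged SRC-2 peptide (200 nM) and terbium anti-GST antibody (2 nM) were added. Finally, TR-FRET emission ratios were normalized against DMSO and T3 controls.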

Sequence of THRB (gene 7068) (P10828 whole entry, looked up): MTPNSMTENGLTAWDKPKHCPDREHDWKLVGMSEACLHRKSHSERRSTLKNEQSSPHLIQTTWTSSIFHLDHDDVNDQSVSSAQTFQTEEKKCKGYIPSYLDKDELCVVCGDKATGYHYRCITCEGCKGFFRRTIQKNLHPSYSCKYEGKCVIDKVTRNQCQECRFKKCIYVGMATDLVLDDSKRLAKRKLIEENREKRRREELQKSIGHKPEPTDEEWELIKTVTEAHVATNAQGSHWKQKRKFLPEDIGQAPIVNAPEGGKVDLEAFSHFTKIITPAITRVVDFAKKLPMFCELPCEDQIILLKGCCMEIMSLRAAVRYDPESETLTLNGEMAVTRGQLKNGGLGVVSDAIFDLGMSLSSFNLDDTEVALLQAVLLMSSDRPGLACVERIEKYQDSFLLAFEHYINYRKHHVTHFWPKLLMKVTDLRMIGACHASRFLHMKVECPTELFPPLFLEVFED

Row | Structure (SMILES) | outcome
1 | CN(C)c1ccc(N=O)cc1 | inactive
2 | O=C(Cl)OCCOCCOC(=O)Cl | inactive
3 | C=CC(=O)[O][Sn]([CH2]CCC)([CH2]CCC)[CH2]CCC | inactive
4 | CC1(C)COP(Oc2ccccc2)OC1 | inactive
5 | c1csc(-c2ccc(-c3cccs3)s2)c1 | inactive
6 | CCC[CH2][Sn]([CH2]CCC)([CH2]CCC)[CH2]CCC | inactive

Target: Retinoic acid receptor RXR-alpha (Homo sapiens) (UniProt P19793)
Assay: TOX21_TR_RXR_BLA_Agonist_Followup_ratio: Tox21 Thyroid Hormone Receptor beta Retinoid X Receptor alpha (RXRa) Agonism Beta-lactamase (BLA) Follow-Up Assay, Ratio (AID 2283968)
Procedure, shortened: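 RXRa-UAS-bla HEK293T cells, 5 h attachment at 37C/5% CO2, then 11 concentrations in triplicate for 16 h; 9-cis retinoic acid positive control. FRET-B/GCCF4-AM substrate 2 h at room temperature; 460:530 nm ratio, fitted for gain versus DMSO.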

Sequence of Retinoic acid receptor RXR-alpha (Homo sapiens) (P19793 whole entry, looked up): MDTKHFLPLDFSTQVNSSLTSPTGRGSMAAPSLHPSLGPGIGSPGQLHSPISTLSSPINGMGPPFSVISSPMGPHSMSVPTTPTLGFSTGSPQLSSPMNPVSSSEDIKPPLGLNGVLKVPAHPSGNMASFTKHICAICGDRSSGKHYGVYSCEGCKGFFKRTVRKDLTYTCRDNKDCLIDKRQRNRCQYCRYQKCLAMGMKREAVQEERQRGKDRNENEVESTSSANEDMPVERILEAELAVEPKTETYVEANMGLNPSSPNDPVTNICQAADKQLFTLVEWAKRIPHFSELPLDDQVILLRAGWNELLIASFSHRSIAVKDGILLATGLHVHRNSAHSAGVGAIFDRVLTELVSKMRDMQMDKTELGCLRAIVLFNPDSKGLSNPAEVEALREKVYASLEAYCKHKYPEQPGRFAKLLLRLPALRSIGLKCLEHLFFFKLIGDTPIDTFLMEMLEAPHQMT

Row | Structure (SMILES) | outcome | AC50
7 | O=C(Cl)OCCOCCOC(=O)Cl | inactive | 
8 | C=CC(=O)[O][Sn]([CH2]CCC)([CH2]CCC)[CH2]CCC |  | 0.137 µM (active)
9 | CC1(C)COP(Oc2ccccc2)OC1 | inactive | 
10 | CCC[CH2][Sn]([CH2]CCC)([CH2]CCC)[CH2]CCC |  | 5.08 µM (active)

Tested on: not listed separately
Assay: TOX21_TR_RXR_BLA_Agonist_Followup_viability: Viability Assessment in the Tox21 Thyroid Hormone Receptor beta Retinoid X Receptor alpha (RXRa) Agonism Beta-lactamase (BLA) Follow-Up Assay (AID 2283970)
Procedure, shortened: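 RXRa-UAS-bla HEK293T cells, 2,500/well in phenol red-free DMEM with 2% charcoal-stripped FBS, dosed for 16 h at 37C. Viability measured by CellTiter-Glo ATP luminescence; fitted bidirectionally against DMSO baseline, loss of signal indicating cytotoxicity.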

Row | Structure (SMILES) | AC50 | outcome
11 | CN(C)c1ccc(N=O)cc1 | 49.6 µM (active) | 
12 | C=CC(=O)[O][Sn]([CH2]CCC)([CH2]CCC)[CH2]CCC | 9.68 µM (active) | 
13 | CC1(C)COP(Oc2ccccc2)OC1 |  | inactive
14 | c1csc(-c2ccc(-c3cccs3)s2)c1 |  | inactive
15 | CCC[CH2][Sn]([CH2]CCC)([CH2]CCC)[CH2]CCC |  | inactive

Tested on: DIO1 (gene 1733)
Assay: CCTE_GLTED_hDIO1: CCTE's human Deiodinase 1 (DIO1) Inhibition Assay, Great Lakes Toxicology and Ecology Division (GLTED) Lab (AID 2283987);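 further: isolated human DIO1 enzyme in a cell-free setup rather than cells; enzyme activity read as free iodide liberated from substrate via Sandell-Kolthoff colorimetry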
Procedure, shortened: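 Cell-free human DIO1 enzyme incubated 3 h with test chemical; iodide freed from substrate then measured by Sandell-Kolthoff absorbance. Run in triplicate; loss of signal relative to DMSO taken as inhibition.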

Row | Structure (SMILES) | AC50
16 | O=C(CCl)Nc1ccccc1 | 21.1 µM (active)
17 | CC(C)N(C(=O)CCl)c1ccccc1 | 43.5 µM (active)
18 | O=[N+]([O-])c1ccc(Cl)c([N+](=O)[O-])c1 | 92.7 µM (active)
19 | O=C1c2ccccc2C(=O)C1C(=O)C(c1ccccc1)c1ccc(Cl)cc1 (configuration not stated) | 19.8 µM (active)
20 | O=S1(=O)OC(c2cc(Br)c(O)c(Br)c2)(c2cc(Br)c(O)c(Br)c2)c2ccccc21 | 58.8 µM (active)
21 | CCCCCCCCCCCCc1cccc(S(=O)(=O)O)c1 | 129 µM (active)

Target: Nucleoli Translocation, AR (gene 367) (UniProt P10275)
Assay: UPITT_HCI_U2OS_AR_TIF2_Nucleoli_Antagonist: University of Pittsburgh U2OS Androgen Receptor-Transcriptional Intermediary Factor 2 (AR-TIF2) Antagonism High Content Imaging Assay for Nucleoli Translocation (AID 2283997)
Procedure, shortened: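 Measured quantity was AR-RFP fluorescence localized to nucleoli in engineered U2OS cells also bearing TIF2-GFP, acquired on automated high-content imagers. Primary testing used 20 uM compound; actives were confirmed in triplicate wells.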

Sequence of Nucleoli Translocation, AR (gene 367) (P10275 whole entry, looked up): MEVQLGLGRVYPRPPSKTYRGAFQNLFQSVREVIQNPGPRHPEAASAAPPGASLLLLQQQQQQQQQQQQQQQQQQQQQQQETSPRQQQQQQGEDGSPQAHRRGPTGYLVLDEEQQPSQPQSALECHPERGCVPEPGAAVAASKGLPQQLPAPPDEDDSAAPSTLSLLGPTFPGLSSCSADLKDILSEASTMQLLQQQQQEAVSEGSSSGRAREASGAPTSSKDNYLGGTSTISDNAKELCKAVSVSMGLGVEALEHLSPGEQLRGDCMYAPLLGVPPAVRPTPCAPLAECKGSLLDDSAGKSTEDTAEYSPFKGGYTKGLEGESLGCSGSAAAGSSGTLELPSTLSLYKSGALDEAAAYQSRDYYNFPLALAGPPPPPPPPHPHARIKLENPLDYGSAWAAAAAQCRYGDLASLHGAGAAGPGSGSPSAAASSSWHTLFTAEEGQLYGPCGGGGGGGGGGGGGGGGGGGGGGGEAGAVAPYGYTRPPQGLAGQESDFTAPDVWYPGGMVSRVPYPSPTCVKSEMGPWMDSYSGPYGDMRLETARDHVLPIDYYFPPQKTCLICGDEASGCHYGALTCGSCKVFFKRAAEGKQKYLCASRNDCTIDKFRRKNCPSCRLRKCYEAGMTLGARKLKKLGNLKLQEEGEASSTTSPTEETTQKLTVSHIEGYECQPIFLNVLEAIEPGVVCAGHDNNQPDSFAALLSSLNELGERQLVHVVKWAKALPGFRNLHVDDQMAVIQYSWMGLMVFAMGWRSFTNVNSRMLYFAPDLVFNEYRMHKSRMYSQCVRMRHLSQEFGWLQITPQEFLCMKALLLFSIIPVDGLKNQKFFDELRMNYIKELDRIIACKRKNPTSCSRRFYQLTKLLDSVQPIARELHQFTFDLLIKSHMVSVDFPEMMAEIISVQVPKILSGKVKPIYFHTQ

Row | Structure (SMILES) | AC50 | outcome
22 | O=C(CCl)Nc1ccccc1 | 29 µM (active) | 
23 | CC(C)N(C(=O)CCl)c1ccccc1 | 16 µM (active) | 
24 | O=C(O)COc1cc(Cl)c(Cl)cc1Cl |  | inactive
25 | O=S1OC[C@@H]2[C@H](CO1)[C@]1(Cl)C(Cl)=C(Cl)[C@@]2(Cl)C1(Cl)Cl (some centres not stated) | 32.2 µM (active) | 
26 | C=CC(Cl)CCl (configuration not stated) |  | inactive
27 | CC(=Cc1ccccc1)[N+](=O)[O-] | 0.585 µM (active) | 
28 | CNC(=O)O/N=C/C(C)(C)S(C)(=O)=O |  | inactive
29 | O=[N+]([O-])c1ccc(Cl)c([N+](=O)[O-])c1 | 1.9 µM (active) | 
30 | O=C1c2ccccc2C(=O)C1C(=O)C(c1ccccc1)c1ccc(Cl)cc1 (configuration not stated) | 50 µM (active) | 
31 | O=S1(=O)OC(c2cc(Br)c(O)c(Br)c2)(c2cc(Br)c(O)c(Br)c2)c2ccccc21 |  | inactive
32 | O=C(NC(=O)c1c(F)cccc1F)Nc1cc(Cl)c(OC(F)(F)C(F)C(F)(F)F)cc1Cl (configuration not stated) |  | inactive
33 | N#CCC#N |  | inactive
34 | CCOP(=S)(OCC)OP(=S)(OCC)OCC | 72.1 µM (active) | 
35 | O=C(N[C@H]1CN2CCC1CC2)c1ccc2c(c1)OCCO2 |  | inactive
36 | COCCl |  | inactive
37 | OC(Cc1ccccc1Cl)(Cn1[nH]cnc1=S)C1(Cl)CC1 (configuration not stated) |  | inactive
